Hit rate of the full screen: of about 5,500 compounds, about 2,000 (36%) were called active. About 18% were inconclusive and are not listed. This is one part of the list. Values without a mark were called inactive. Rule as the data show it: active = normalized growth mostly below about 0.91 (no sharp cut-off); inconclusive = no clear call, values can overlap the other calls; inactive = mostly above about 0.92.
Experiment: chemical genetic growth profiling, strain panel (AID 1159580);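 also: tested at 20 µM; growth read once vehicle control cultures reached saturation at 30 °C; 1 = growth at the plate median or of vehicle wells; lower values mean less growth of the strain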
Settings: S. cerevisiae deletion strains, growth OD
[1] = locus YAR019C, strain CDC15, active compounds read low
[2] = locus YBL105C, strain PKC1, active compounds read low
[3] = locus YBR135W, strain CKS1, active compounds read low
[4] = locus YBR136W, strain MEC1, active compounds read low
[5] = locus YBR160W, strain CDC28, active compounds read low
[6] = locus YDL017W, strain CDC7, active compounds read low
[7] = locus YDL028C, strain MPS1, active compounds read low
[8] = locus YDL101C, strain DUN1, active compounds read low
[9] = locus YDL108W, strain KIN28, active compounds read low
[10] = locus YDL132W, strain cdc53, active compounds read low
[11] = locus YDL214C, strain PRR2, active compounds read low
[12] = locus YDR052C, strain DBF4, active compounds read low
[13] = locus YDR054C, strain cdc34, active compounds read low
[14] = locus YDR226W, strain ADK1, active compounds read low
[15] = locus YDR477W, strain SNF1, active compounds read low
[16] = locus YER123W, strain YCK3, active compounds read low
[17] = locus YER133W, strain GLC7, active compounds read low
[18] = locus YFL009W, strain cdc4, active compounds read low
[19] = locus YFL029C, strain CAK1, active compounds read low
[20] = locus YFR003C, strain YPI1, active compounds read low
[21] = locus YFR019W, strain FAB1, active compounds read low
[22] = locus YFR028C, strain CDC14, active compounds read low
[23] = locus YGR040W, strain KSS1, active compounds read low
[24] = locus YGR052W, strain FMP48, active compounds read low
[25] = locus YGR092W, strain DBF2, active compounds read low
[26] = locus YHR079C, strain IRE1, active compounds read low
[27] = locus YHR082C, strain KSP1, active compounds read low
[28] = locus YHR205W, strain SCH9, active compounds read low
[29] = locus YIL147C, strain SLN1, active compounds read low
[30] = locus YJL095W, strain BCK1, active compounds read low
[31] = locus YJL128C, strain PBS2, active compounds read low
[32] = locus YJL157C, strain FAR1, active compounds read low
[33] = locus YJR016C, strain ILV3, active compounds read low
[34] = locus YJR066W, strain TOR1 (second series), active compounds read low
[35] = locus YJR066W, strain TOR1, active compounds read low
[36] = locus YKL048C, strain ELM1, active compounds read low
[37] = locus YKL067W, strain YNK1, active compounds read low
[38] = locus YKL101W, strain HSL1, active compounds read low
[39] = locus YKL193C, strain SDS22, active compounds read low
[40] = locus YKL203C, strain TOR2, active compounds read low
[41] = locus YLR113W, strain HOG1, active compounds read low
[42] = locus YLR133W, strain CKI1, active compounds read low
[43] = locus YLR403W, strain SFP1, active compounds read low
[44] = locus YML070W, strain DAK1, active compounds read low
[45] = locus YMR001C, strain CDC5, active compounds read low
[46] = locus YMR205C, strain PFK2 (second series), active compounds read low
[47] = locus YMR277W, strain FCP1, active compounds read low
[48] = locus YNL006W, strain LST8, active compounds read low
[49] = locus YNL020C, strain ARK1, active compounds read low
[50] = locus YNL161W, strain CBK1, active compounds read low
[51] = locus YNL183C, strain NPR1, active compounds read low
[52] = locus YNL207W, strain RIO2, active compounds read low
[53] = locus YNL222W, strain SSU72, active compounds read low
[54] = locus YNL307C, strain MCK1 (second series), active compounds read low
[55] = locus YOL078W, strain AVO1, active compounds read low
[56] = locus YOL136C, strain PFK27, active compounds read low
[57] = locus YOR061W, strain CKA2, active compounds read low
[58] = locus YOR119C, strain RIO1, active compounds read low
[59] = locus YOR231W, strain MKK1, active compounds read low
[60] = locus YOR329C, strain SCD5, active compounds read low
[61] = locus YPL031C, strain PHO85, active compounds read low
[62] = locus YPL153C, strain RAD53, active compounds read low
[63] = locus YPL204W, strain HRR25, active compounds read low
[64] = locus YPL209C, strain IPL1, active compounds read low
[65] = locus YPL256C, strain CLN2, active compounds read low
[66] = locus YPR025C, strain CCL1, active compounds read low
[67] = locus YPR106W, strain ISR1, active compounds read low
[68] = locus YPR111W, strain DBF20, active compounds read low
[69] = strain NNK1, active compounds read low
[70] = strain TSCII, active compounds read low

In the case of `COC(=S)Nc1cc(Cl)cc(Cl)c1`, the normalized growth [1] is reported as 0.938, the normalized growth [2] is reported as 0.94 and the normalized growth [3] is reported as 0.935. It also gave a normalized growth [4] of 0.94, a normalized growth [5] of 0.935 and a normalized growth [6] of 0.938. The normalized growth [7] was 0.939, the normalized growth [8] was 0.949 and the normalized growth [9] was 0.943. The normalized growth [10] was 0.95, the normalized growth [11] was 0.702 and the normalized growth [12] was 0.935. For the same compound, the normalized growth [13] was 0.959, the normalized growth [14] was 0.921 and the normalized growth [15] was 0.685 (active). The normalized growth [16] was 0.608 (active), the normalized growth [17] was 0.559 (active) and the normalized growth [18] was 0.912. For the same compound, the normalized growth [19] was 0.919, the normalized growth [20] was 0.941 and the normalized growth [21] was 0.828. The normalized growth [22] was 0.966, the normalized growth [23] was 0.662 (active) and the normalized growth [24] was 0.698. The normalized growth [25] was 0.452 (active), the normalized growth (locus YHR030C, strain SLT2, active compounds read low) was 0.577 (active) and the normalized growth [26] was 0.499 (active). It also gave a normalized growth [27] of 0.633, a normalized growth [28] of 0.659 and a normalized growth [29] of 0.929. The normalized growth [30] was 0.584, the normalized growth [31] was 0.935 and the normalized growth [32] was 0.679 (active). For the same compound, the normalized growth [33] was 0.925, the normalized growth [34] was 0.653 and the normalized growth [35] was 0.604. The normalized growth [36] was 0.816, the normalized growth [37] was 0.704 (active) and the normalized growth [38] was 0.762. The normalized growth [39] was 0.919, the normalized growth [40] was 0.697 (active) and the normalized growth [41] was 0.458 (active). For the same compound, the normalized growth [42] was 0.742, the normalized growth [43] was 0.569 (active) and the normalized growth [44] was 0.644 (active). For the same compound, the normalized growth [45] was 0.935, the normalized growth [46] was 0.747 (active) and the normalized growth [47] was 0.932. It also gave a normalized growth [48] of 0.936, a normalized growth [49] of 0.727 and a normalized growth [50] of 0.934. The normalized growth [51] was 0.544 (active), the normalized growth [52] was 0.927 and the normalized growth [53] was 0.933. The normalized growth [54] was 0.599 (active), the normalized growth [55] was 0.923 and the normalized growth [56] was 0.648 (active). The normalized growth [57] was 0.719, the normalized growth [58] was 0.746 and the normalized growth [59] was 0.585. The normalized growth [60] was 0.929, the normalized growth [61] was 0.564 (active) and the normalized growth [62] was 0.588 (active). The normalized growth [63] was 0.567 (active), the normalized growth [64] was 0.935 and the normalized growth [65] was 0.627 (active). For the same compound, the normalized growth [66] was 0.936, the normalized growth [67] was 0.927 and the normalized growth [68] was 0.96. The normalized growth [69] was 0.936 and the normalized growth [70] was 0.913.

Compound `CC(C)OC(=O)Nc1cc(Cl)cc(Cl)c1` has a normalized growth [1] of 0.971, a normalized growth [2] of 0.97 and a normalized growth [3] of 0.964. For the same compound, the normalized growth [4] was 0.986, the normalized growth [5] was 0.981 and the normalized growth [6] was 0.974. The normalized growth [7] was 0.996, the normalized growth [8] was 0.972 and the normalized growth [9] was 0.98. It also gave a normalized growth [10] of 0.953, a normalized growth [11] of 0.864 and a normalized growth [12] of 0.993. The normalized growth [13] was 0.939, the normalized growth [14] was 0.982 and the normalized growth [15] was 0.873. It also gave a normalized growth [16] of 0.845, a normalized growth [17] of 0.764 and a normalized growth [18] of 0.96. The normalized growth [19] was 0.972, the normalized growth [20] was 0.972 and the normalized growth [21] was 0.966. The normalized growth [22] was 0.985, the normalized growth [23] was 0.838 and the normalized growth [24] was 0.822. It also gave a normalized growth [25] of 0.765, a normalized growth [26] of 0.754 and a normalized growth [27] of 0.988. For the same compound, the normalized growth [28] was 0.777, the normalized growth [29] was 0.987 and the normalized growth [30] was 0.716. The normalized growth [31] was 0.899, the normalized growth [32] was 0.902 and the normalized growth [33] was 0.957. The normalized growth [34] was 0.883, the normalized growth [35] was 0.99 and the normalized growth [36] was 0.864. It also gave a normalized growth [37] of 0.857, a normalized growth [38] of 0.888 and a normalized growth [39] of 0.97. The normalized growth [40] was 0.944, the normalized growth [41] was 0.479 (active) and the normalized growth [42] was 0.915. It also gave a normalized growth [43] of 0.853, a normalized growth [44] of 0.848 and a normalized growth [45] of 0.985. For the same compound, the normalized growth [46] was 0.898, the normalized growth [47] was 0.939 and the normalized growth [48] was 0.968. For the same compound, the normalized growth [49] was 0.9, the normalized growth [50] was 0.969 and the normalized growth [51] was 0.707. The normalized growth [52] was 0.975, the normalized growth [53] was 0.978 and the normalized growth [54] was 0.868. It also gave a normalized growth [55] of 0.974, a normalized growth [56] of 0.849 and a normalized growth [57] of 0.875. It also gave a normalized growth [58] of 0.85, a normalized growth [59] of 0.729 and a normalized growth [60] of 0.976. The normalized growth [61] was 0.756, the normalized growth [62] was 0.8 and the normalized growth [63] was 0.791. For the same compound, the normalized growth [64] was 0.973, the normalized growth [65] was 0.682 (active) and the normalized growth [66] was 0.978. It also gave a normalized growth [67] of 0.959, a normalized growth [68] of 0.948 and a normalized growth [69] of 0.963. It also gave a normalized growth [70] of 0.967.

Source: PubChem BioAssay AID1159580 (chemical genetic matrix, 2015)
